An excerpt weighted towards active compounds, which were near 2.1% of everything screened.
STK33 inh: blocks human STK33 kinase activity; AID 2322; inhibition, % at 12.5 µM; 27,000 compounds, 0.44% hits; ADP-Glo luminescence, MBP substrate; Q9BYT3; in the data active = inhibition above about 20%
mut p53 react: restores mutant p53 pathway signaling in SW480 cells. SW480 PUMA-promoter luciferase, p53 mutant reactivation. activation, % at 9.98 µM. 28,000 compounds, 1.5% hits. AID 624151; in the data active = activation above about 52%
ID4 binder: binders of human ID4 protein; small molecule microarray, Flag-ID4 binding, fluorescence F/B; calls only; 31,000 compounds, 1.2% hits; AID 624137; call rule not given here;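 note: a binder raises fluorescence above local background on the spot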
Target sequence (P47928 whole entry, looked up): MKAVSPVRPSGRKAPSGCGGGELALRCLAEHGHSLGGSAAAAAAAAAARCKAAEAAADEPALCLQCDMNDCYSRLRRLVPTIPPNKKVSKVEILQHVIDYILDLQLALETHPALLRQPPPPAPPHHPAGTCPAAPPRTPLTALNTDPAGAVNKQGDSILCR
The depositor's hits bear a star; i = inactive; · = no result shown; + = active, no number.

SMILES	STK33 inh	mut p53 react	ID4 binder
O=c1c(O[C@@H]2OC[C@H](O)[C@H](O)[C@H]2O)c(-c2ccc(O)c(O)c2)oc2cc(O)cc(O)c12	7.6	3.1	·
Cc1cccc(C#Cc2ccccc2)n1	·	84.6*	i
O=C(NCCN1CCOCC1)[C@@]1(Cc2ccccc2)N=C(c2ccc(OCCCO)cc2)O[C@H]1c1ccccc1	-1.3	·	i
Cc1ccc(-c2cc3ccccn3c2C(=O)CSc2nnc(C)s2)cc1	-2.7	-2.8	i
C[C@@H]1CN([C@@H](C)CO)C(=O)c2cc(NC(=O)c3ccncc3)ccc2O[C@@H](C)CCCCO[C@H]1CN(C)C(=O)Nc1cccc2ccccc12	·	-78.6	i
Cc1cc(Cl)cc(Br)c1OCCCSc1ncccn1	-1.0	131.9*	i
C/C1=C/C[C@]2(C)C(=O)C(=O)C([C@H](C)CO)[C@H]2C/C=C(/C)[C@@H](O)CC/C(C)=C\CC1 (stereo partly drawn)	-2.2	·	·
O=c1c(O)c(-c2ccccc2)oc2cc(O)ccc12	32.1*	-1.4	i
CCOC(=O)CSc1nc2ccc(I)cc2c(=O)n1-c1ccccc1OC	-3.1	17.1	i
CC1=C(C(=O)OC(C)C)C(c2ccccc2[N+](=O)[O-])n2ncnc2N1 (stereo not drawn)	-1.9	2.1	i
COC(=O)c1cc(NC(=O)CSc2nc(C)cc(C)n2)cc(C(=O)OC)c1	-6.5	-3.7	i
CNC[C@@H]1Oc2ncc(C3=CCCC3)cc2C(=O)N([C@@H](C)CO)C[C@@H]1C	·	17.4	i
COc1ccc(OCC(=O)Nc2ccc3nn(-c4ccc(Cl)cc4)nc3c2)cc1	0.3	38.9	i
Cc1ccc(NC(=O)CSc2n[nH]c(-c3ccccc3Cl)n2)cc1C	0.2	-5.1	i
CNC[C@H]1Oc2ncc(-c3ccc(OC)cc3)cc2C(=O)N([C@H](C)CO)C[C@H]1C	·	·	i
COc1cc(CO)ccc1OCC(=O)Nc1ccccc1F	-2.2	64.4*	i
Cc1c(CC(=O)O)c(=O)oc2cc(OCC(=O)O)ccc12	1.4	-5.1	i
Cn1c(SCC(=O)Nc2cccc(F)c2)nnc1-c1cc2ccccc2o1	2.0	-10.1	i
O=C(c1ccc([N+](=O)[O-])cc1)N(Cc1cc2ccccc2[nH]c1=O)c1ccccc1	5.4	-36.2	+
O=S(=O)(Cc1nc(-c2ccccc2Cl)cs1)c1cccs1	0.4	·	·
O=S(=O)(N[C@@H]1CCCN(Cc2cccc(OCCO)c2)C1)c1cc(Cl)ccc1Cl	1.4	·	+
CCc1ccc(CCC(=O)Nc2ccc(C)c(C)c2)o1	4.7	71.1*	i
C=CCOC(=O)[C@H]1[C@@H]2C(=O)O[C@@H](c3ccccc3)[C@@H](c3ccccc3)N2[C@@H](c2ccc(OCCOC(=O)[C@@H]3C[C@@H]4C(=O)N5CCC[C@H]5C(=O)N4[C@@H]3c3ccc(O)cc3)cc2)[C@]12C(=O)Nc1ccc(I)cc12	16.4	·	+
CN1CCN(C(=O)CN(c2cccc(Cl)c2)S(=O)(=O)c2ccc(Cl)cc2)CC1	-3.6	-3.9	i
O=C(O)CCC(=O)Nc1cccc(C(F)(F)F)c1	0.8	-6.3	i
SMILES	STK33 inh	mut p53 react	ID4 binder
Cc1c(C(=O)C2C(=O)C(=O)N(Cc3cccnc3)C2c2ccc(F)cc2)cnn1-c1ccccc1 (stereo not drawn)	2.3	6.4	i
C=CCNC(=O)c1c(NC(=O)C2COc3ccccc3O2)sc2c1CCCC2 (stereo not drawn)	-1.7	-12.4	i
CC(C)CNC(=O)C(=O)NCc1ccccn1	-5.3	1.8	i
Cc1ccccc1-c1nc2cc(NC(=O)COc3ccc(Cl)cc3)ccc2o1	-3.8	71.4*	i
COc1cc(CO)cc(Br)c1OCc1cccc([N+](=O)[O-])c1	0.2	14.4	i
CCc1c(C)sc(NC(=O)c2ccc(Cn3nc(C)c(Cl)c3C)o2)c1C(N)=O	-7.9	-10.7	i
O=C(CCN1C(=O)c2ccccc2S1(=O)=O)Nc1ccc(Oc2ccccc2)cc1	0.4	-6.0	i
CC(=O)CCc1ccc(Oc2ccc(C(F)(F)F)cn2)cc1	-2.2	64.7*	i
CS(=O)(=O)N(CC(=O)Nc1cccc(Br)c1)c1cc(Cl)c(Cl)cc1Cl	0.1	15.3	i
COc1ccccc1OCC(=O)Nc1cc(Cl)ccc1O	1.5	7.0	i
O=C(C[C@H]1CC[C@H](NC(=O)C2CCC2)[C@H](CO)O1)NCCCN1CCOCC1	·	·	i
Nc1cc(=O)[nH]c(SCC(=O)NCc2ccco2)n1	-2.4	-2.0	i
C[C@@H]1CN([C@H](C)CO)C(=O)c2cc(-c3cccnc3)cnc2O[C@@H]1CN(C)Cc1ccc(Oc2ccccc2)cc1	·	-10.6	·
CC(C)(C)C1CCc2c(sc(NC(=O)COc3ccccc3Cl)c2C(N)=O)C1 (stereo not drawn)	-0.5	-2.3	i
O=C(CSc1nnc(-c2ccccc2)o1)Nc1cccc(F)c1	-1.2	78.0*	i
Cc1cccc(OCC(=O)Nc2ccccc2CO)c1C	-2.7	69.0*	i
O=C(CCn1cnc2ccccc2c1=O)Nc1ccc(S(=O)(=O)N2CCOCC2)cc1	-3.8	-2.5	i
Cc1cccc(OCC(=O)Nc2cccc(-c3nnc(-c4ccccc4)o3)c2)c1C	-0.2	67.7*	i
O=C(CSc1ccc(Cl)cc1)Nc1cccc(-c2nnc(-c3ccco3)o2)c1	4.0	122.5*	i
Cc1ccc(Cn2nc(C)cc2C(=O)Sc2ccccc2)cc1	0.7	·	·
C[C@H](CO)N1C[C@H](C)[C@H](CN(C)C(=O)Nc2ccccc2)OCCCC[C@H](C)Oc2ccc(NC(=O)Nc3ccccc3)cc2C1=O	·	3.8	i
Cc1ccc(OCC(=O)Nc2cccc(-c3nc4ccccc4[nH]3)c2)cc1	-0.5	9.7	i
C=CCOC(=O)[C@H]1[C@@H]2C(=O)O[C@@H](c3ccccc3)[C@@H](c3ccccc3)N2[C@@H](c2ccc(OCCOC(=O)[C@H]3C[C@H]4C(=O)N5CCC[C@H]5C(=O)N4[C@H]3c3ccc(O)cc3)cc2)[C@]12C(=O)Nc1ccccc12	·	·	i
CCc1ccc(OCC(=O)Nc2ccc3oc(-c4ccccc4F)nc3c2)cc1	1.3	-28.7	i
O=C(Nc1sc2c(c1C(=O)NCc1cccnc1)CCCC2)c1ccc([N+](=O)[O-])cc1	1.8	-4.1	i
SMILES	STK33 inh	mut p53 react	ID4 binder
C[C@@H]1CCCCO[C@H](CN(C)C(=O)c2ccncc2)[C@@H](C)CN([C@H](C)CO)C(=O)c2cc(NS(=O)(=O)c3ccccc3)ccc2O1	-0.7	2.2	i
O=C(NC(Cc1ccc(F)cc1)C(=O)O)c1ccccc1 (stereo not drawn)	-6.6	-7.9	i
CC(=O)C(C#N)C(=O)Nc1cc(Br)ccc1Br (stereo not drawn)	22.1*	10.3	i
N#Cc1c(NC(=O)CSc2n[nH]c(-c3ccc(Cl)cc3Cl)n2)sc2c1CCCC2	-1.4	-12.8	i
O=C(COc1ccc(Cl)cc1)Nc1cccnc1	4.6	29.0	i
O=C1c2c(O)ccc(O)c2C(=O)c2c(NCCNCCO)ccc(NCCNCCO)c21	58.4*	·	i
c1ccc(-c2nn3c(C4COc5ccccc5O4)nnc3s2)cc1 (stereo not drawn)	-2.1	59.0*	i
COc1cc(CO)ccc1OCC(=O)Nc1ccc(C)cc1	-2.5	47.2	i
COc1ccc(NC(=O)COc2cc(C)c(Br)cc2C)c([N+](=O)[O-])c1	0.5	2.6	i
O=C(NCc1cccnc1)c1cccc(NC(=O)c2ccco2)c1	-1.0	-1.9	+
Cc1ccc(NCC(O)CSc2nc3c(cc2C#N)CCCC3)cc1 (stereo not drawn)	0.7	15.6	i
Oc1cc(O)cc(/C=C/c2ccc(O)c(O)c2)c1	73.9*	·	·

Screens (PubChem BioAssay)
